# Shown are actives, neighbours in structure and some others; about 7.5% of the full set was active somewhere.
# KinaseGlo FLuc: Kinase-Glo luciferase inhibition (counter-screen); Q27757; Kinase-Glo luciferase, ATP luminescence, 8 min; Potency, µM (series often up to 38.3 µM), inactives show top-dose activity change, negative = inhibition, hits mostly inhibitors; 200,000 tested, 0.28% active; AID 1379; further: on the % scale 0 is the no-effect control and ±100 the full control effect; nearly all actives have a fitted effect of over 60% in size
#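 Substrate mix (final 50 mM imidazole pH 7.2, 50 mM KCl, 7 mM MgCl2, 10 uM ATP, 0.01% Tween 20, 0.05% BSA) plus pin-tool compound, then Kinase-Glo detection mix; 8 min ambient, luminescence read.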
# ELG1 genotoxic: inducers of genotoxicity in HEK293T ELG1-luciferase cells. HEK293T ELG1-luciferase reporter, luminescence, 16 h. Potency, µM (doses to about 46 µM), inactives show at the top dose activity change, positive = activation, actives largely listed as activators. 330,000 tested, 1.3% active. AID 504466; further: % of control where 0% means no effect; nearly all actives have a fitted effect of over 60% in size
#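 16 hr compound incubation (37 °C, 5% CO2) of HEK293T cells carrying luciferase-tagged ELG1; luciferase then measured by ONE-Glo luminescence after 30 min at RT.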
# FLuc modulator: counter-screen for miR-21 project: firefly luciferase inhibitors or activators; purified FLuc, Km substrates, luminescence inhibition; Potency, µM (series often up to 57.5 µM), inactives show at the top dose activity change, negative = inhibition, actives largely listed as inhibitors; 360,000 tested, 6.9% active; AID 588342;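 further: plate controls were vehicle for no effect and reference inhibitor for full effect; nearly all actives have a fitted effect of over 55% in size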
# Target sequence (P08659 whole entry, looked up): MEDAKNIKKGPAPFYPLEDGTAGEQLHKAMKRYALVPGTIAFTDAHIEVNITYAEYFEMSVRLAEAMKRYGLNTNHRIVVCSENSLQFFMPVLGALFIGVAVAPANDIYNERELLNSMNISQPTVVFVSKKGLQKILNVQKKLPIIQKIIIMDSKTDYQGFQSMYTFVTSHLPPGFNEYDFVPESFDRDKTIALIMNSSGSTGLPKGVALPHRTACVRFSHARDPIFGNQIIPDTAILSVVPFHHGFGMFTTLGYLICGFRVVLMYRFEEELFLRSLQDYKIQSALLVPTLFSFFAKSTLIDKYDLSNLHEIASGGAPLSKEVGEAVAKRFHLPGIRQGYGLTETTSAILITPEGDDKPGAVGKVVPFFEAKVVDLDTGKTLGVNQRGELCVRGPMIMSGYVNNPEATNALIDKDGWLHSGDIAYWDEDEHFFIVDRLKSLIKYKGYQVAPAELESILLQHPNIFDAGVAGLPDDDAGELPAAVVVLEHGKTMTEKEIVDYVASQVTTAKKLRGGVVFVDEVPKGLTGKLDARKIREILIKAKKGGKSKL
#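 Purified P. pyralis luciferase, 10 nM final, with Km-level 10 uM D-luciferin and 10 uM ATP in 50 mM Tris acetate pH 7.5, 10 mM Mg acetate, 0.01% Tween-20, 0.05% BSA; 6-point qHTS titration about 60 µM downward; luminescence read.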
# SMN2 splice up: SMN2 splice variant enhancement. HEK293 SMN2-luciferase splicing reporter, luminescence, 30-36 h. AID 1458. 210,000 tested, 2.8% active. Potency, µM (series often up to 46.1 µM), without a hit: top-dose activity change, positive = activation, actives largely listed as activators; further: % of control where 0% means no effect; nearly all actives have a fitted effect of over 55% in size
#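 HEK293 cells carry an SMN2 […]–luciferase reporter in which exon 7 inclusion puts luciferase in frame. Cells were plated 10-12 h before compound addition, then incubated 30-36 h at 37C. ONE-Glo luminescence was read; sodium butyrate at 4.5 mM final served as control.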
# NPC1 prom act: NPC1 promoter activation; Huh7 NPC1 promoter luciferase reporter, 24 h; Potency, µM (top dose mostly 9.22 µM), inactives show at the top dose activation, actives largely listed as activators; 320,000 tested, 2.4% active; AID 485313; further: % of control where 0% means no effect; nearly all actives have a fitted effect of over 60% in size
#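 Luciferase expression driven by the NPC1 promoter was measured in stably transfected Huh7 cells after a 24 h compound incubation, using a luciferase reagent and a luminescence read.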
# Rab9 prom act: Rab9 promoter activation | Huh7 Rab9 promoter-luciferase reporter, luminescence, 24 h | Potency, µM (top dose mostly 9.22 µM), for inactives: at the top dose activation, negative = inhibition, hits mostly activators | 320,000 tested, 2.8% active | AID 485297; further: % of control where 0% means no effect; nearly all actives have a fitted effect of over 60% in size
#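 Cell-based reporter: Huh7 stable for Rab9 promoter-driven luciferase, plated in reduced-serum medium with 10% FBS at 1500 cells/well, compound-treated 24 h at 37 °C, luminescence read after 10 min reagent.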
# Starred values were filed as active, the others as inactive; ? = inconclusive; · = not tested or not shown; [ ] = dose if it differs, or a comment. The call rests on the fitted dose curve; in most records, active means well fitted curve in the direction sought with a large enough effect; inconclusive means small, poorly fitted or top-dose-only effect, or another doubt; inactive means no such curve, though single readings can be large; an effect the other way counts as inactive or inconclusive. Potency means the concentration at half of the fitted maximal effect.
SMILES,KinaseGlo FLuc,ELG1 genotoxic,FLuc modulator,SMN2 splice up,NPC1 prom act,Rab9 prom act
CC(=O)Nc1ccc(NC(=O)Nc2ccccc2)cc1,·,16.7%,16.9µM*,·,?,?
CC(=O)c1sc(N/N=C/c2cccc(O)c2)nc1C,·,?,9.53µM*,·,10.0%,?
COc1ccc(S(=O)(=O)Nc2ccc(S(=O)(=O)Nc3cc(C)nc(C)n3)cc2)cc1OC,·,0.3%,-1.1%,·,-1.8%,1.6%
Cc1nc(NC(=O)Nc2ccc(Cl)cc2)sc1C,0.1%,9.7%,?,?,11.6%,3.16µM*
Cc1ccc(-c2ccc(/C=C/C(=O)c3ccccc3)o2)cc1,0.2%,1.5%,?,13.6%,-0.7%,2.9%
Cc1cccc(Nc2nc(N)nc(CSc3nccn3C)n2)c1,2.2%,?,?,?,?,5.01µM*
CCOc1ccc(C(=O)CSc2nnc(N)s2)cc1,-3.7%,?,13.5µM*,11.6%,2.51µM*,3.16µM*
O=c1c(Cl)c(NCCCO)cnn1-c1nc2ccccc2[nH]1,11.2µM*,16.4µM*,12µM*,?,?,?
COc1ccc(/C=N/Nc2ccc(C(=O)O)cc2)cc1Br,?,?,0.675µM*,-79.7%,?,?
Cn1cc([N+](=O)[O-])c(C(=O)NCc2cc3ccccc3[nH]2)n1,-4.5%,-3.2%,1.7%,-3.2%,0.1%,-3.0%
CC(=O)c1ccc(NC(=O)Nc2cccc3ccccc23)cc1,·,?,?,·,25.5%,?
COc1ccc2c(/C=N/Nc3ccc(C(=O)O)cc3)c[nH]c2c1,·,?,1.35µM*,·,0.794µM*,1.41µM*
CCC(=O)Nc1ccc(N2CCN(C(=O)c3ccco3)CC2)c(Cl)c1,·,-2.7%,-1.5%,·,-2.8%,-3.9%
Cc1cc2cc(CCNS(=O)(=O)c3ccc(Br)cc3)c(=O)[nH]c2cc1C,·,·,-10.5%,-4.6%,·,·
Cc1cc(C(=O)CSc2cccc[n+]2[O-])c(C)n1-c1ccc(Br)cc1,-1.2%,?,15.1µM*,-41.9%,26.4%,23.9%
Cc1ccc(/C=N/n2c(C)nc3ccccc3c2=O)s1,2.8%,13.8%,?,?,?,3.55µM*
C(/C=C\c1ccccc1)=Nc1ccc2c(c1)Cc1ccccc1-2,-3.1%[7.66 µM],·,·,-0.4%[9.22 µM],·,·
Cc1cccc(C)c1NC(=O)c1csc2c1CCCC2,·,·,-2.8%,-4.1%,·,·
COc1ccc(NC(=O)c2cc(-c3ccccc3)on2)cc1OC,·,6.2%,-5.1%,·,0.9%,-1.0%
Cc1ccnc(NC(=O)C2CC(=O)N(c3ccc4c(c3)OCCO4)C2)c1 (stereo not given),·,0.517µM*,4.78µM*,·,8.5%,19.8%
Nc1c(C(=O)NCC2CCCO2)sc2nc3c(c(-c4ccco4)c12)CC/C3=C\c1ccco1 (stereo not given),-6.7%,0.8%,5.36µM*,-0.7%,0.7%,3.1%
C/C(=N/N=C(/C)c1cccs1)c1cccs1,·,?,4.78µM*,·,?,?
Cc1cccc(NC(=S)N2N=CCC2c2ccccc2)c1 (stereo not given),-3.5%,?,21.3µM*,5.4%,?,20.2%
CCn1ccc2c(OCC(=O)Nc3ccc(C)c(Cl)c3)cccc2c1=O,·,·,-1.9%,·,·,·
Cc1ccc(OC(=O)c2cc(-c3ccccc3)nc3ccc(C)cc23)cc1,·,·,-7.4%,-10.5%,·,·
SMILES,KinaseGlo FLuc,ELG1 genotoxic,FLuc modulator,SMN2 splice up,NPC1 prom act,Rab9 prom act
Cc1ccc(-c2cc(C(=O)Nc3cccnc3)c3ccccc3n2)s1,·,-9.7%,9.53µM*,·,13.0%,6.7%
Cc1ccc(-c2noc(-c3ccccc3F)n2)cc1,-9.2%,2.59µM*,0.849µM*,12.6µM*,?,2µM*
Cc1cc(C)c2c(N)c(C(=O)NN3CC(=O)N(c4ccccc4)CC3=O)sc2n1,·,-2.1%,-6.2%,·,11.6%,7.1%
COC(=O)c1cc(C(C)=O)n2ccccc12,-1.0%,?,10.7%,12.3%,-2.0%,-3.1%
CCOC(=O)/C(=N\Nc1ccccc1)S(=O)(=O)c1ccccc1,-3.7%,1.0%,-7.6%,-6.2%,8.1%,8.8%
O=C(N/N=C/c1c[nH]c2ccccc12)c1ccc(O)c(O)c1,·,-0.4%,2.39µM*,·,-2.2%,8.8%
Clc1ccc2nc(-c3ccccc3)cn2c1,·,0.92µM*,0.477µM*,·,0.398µM*,0.398µM*
COc1ccc(-c2csc(N3CCN(S(=O)(=O)c4ccc5c(c4)NC(=O)CO5)CC3)n2)cc1,·,-11.9%,3.2%,·,12.6%,-13.2%
O=C(CSc1nnc(-c2ccccc2Cl)o1)Nc1ccccn1,2.4%,?,-16.0%,·,?,0.562µM*
c1ccc(-c2ncc(CN3CCN(c4ccccn4)CC3)[nH]2)cc1,·,-0.7%,?,·,2.5%,2.9%
CCC1CCCCN1CCCNC(=O)Cn1ncn2nc(-c3ccc(OC)cc3)cc2c1=O (stereo not given),·,?,23.9µM*,·,0.1%,?
CCOc1ccc(-c2nc3cc(NC(=O)COc4cccc(C)c4)ccc3o2)cc1,·,·,-13.3%,-4.9%,·,·
O=C(Nc1cccc(S(=O)(=O)NC2=NCCC2)c1)c1ccccc1,·,-0.7%,·,·,·,·
Cc1nn(C)c(C(=O)Nc2ccc(S(=O)(=O)NC34CC5CC(CC(C5)C3)C4)cc2)c1Br,-1.1%,5.8%,-17.2%,1µM*,1.41µM*,1.58µM*
Oc1c(CN2CCN(c3ccccn3)CC2)cc(Cl)c2cccnc12,-1.2%,7.31µM*,0.2%,-67.1%,-16.0%,-32.6%
Cc1ccc(-c2cnc(SCC(=O)N3CCCc4ccccc43)n2C)cc1,-6.1%,-0.2%,19µM*,-9.3%,-4.3%,-5.2%
COc1ccc(Cl)cc1NS(=O)(=O)c1cccc(C(=O)NC2CC2)c1,·,-1.1%,·,·,·,·
S=C(N/N=C/c1ccc2ncccc2c1)Nc1cccnc1,-7.8%,-5.5%,6.75µM*,-10.4%,-11.5%,-4.9%
CC(C)C(OC(=O)c1ccccc1)c1nccc2ccccc12 (stereo not given),·,?,16.9µM*,·,?,?
CCN(C(=O)c1coc(=O)c2ccccc12)c1ccccc1C,·,·,-6.3%,5.6%,·,·
CCOC(=O)c1ccc(OCC2NCCc3cc(OC)c(OC)cc32)cc1 (stereo not given),·,-1.7%[9.26 µM],1.0%,·,-4.9%,-1.9%
COc1cccc(C(=O)Nc2ccc(Cl)c(C(F)(F)F)c2)c1,3.5%,1.0%,21.3µM*,-4.9%,2.2%,?
COc1cccc2sc(Nc3nnc(-c4ccccc4Cl)o3)nc12,-1.1%,11.3%,12µM*,-23.0%,-15.5%,-14.5%
Cc1ccc(CNC(=O)CN(C)S(=O)(=O)c2cccs2)cc1,-0.3%,3.0%,4.7%,8.2%,-3.6%,-3.2%
CCCn1c(C)cc(/C=C(\C#N)C(=O)OCC(=O)Nc2ccc(OC)c(Cl)c2)c1C,·,1.9%,?,·,-1.1%,11.2%

# Source: PubChem
